Assay outcomes from PubChem BioAssay.
The list is not random: actives were taken first. Their share in the collection is about 1.3%.
EPAC1 antagonist – antagonists of human EPAC1; Potency, µM (titrated, usually from 115 µM), inactives show at the highest dose activity change, negative = inhibition, most hits filed as inhibitors; EPAC1 GEF assay, Rap1b-BODIPY-GDP exchange fluorescence; O95398; 360,000 compounds, 0.14% hits;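 also: plate controls were vehicle for no effect and positive control for full effect; nearly all actives have a fitted effect of over 50% in size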
EPAC1 agonist – activates human EPAC1 exchange factor. EPAC1 agonist qHTS, biochemical assay; response scale: 100% = response to 6.5 mM cAMP. AID 720707. O95398. 360,000 compounds, 0.073% hits. Potency, µM (top dose mostly 154 µM), for the others: at the highest dose activation, most hits filed as activators; also: nearly all actives have a fitted effect of over 60% in size
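Normalized to 6.5 mM cAMP, activity reflects EPAC1-catalysed release of BODIPY-GDP from Rap1B, followed kinetically over 30 min at 480 nm excitation, 540 nm emission. Reaction contained 100 nM EPAC1, 250 nM Rap1B-BODIPY-GDP, 50 uM GDP.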
ALOX12 inh – inhibitors of human 12S-lipoxygenase ALOX12 | P18054 | purified 12hLO, xylenol orange hydroperoxide absorbance | Potency, µM (highest dose often 108 µM), for inactives: at the top dose activity change, negative = inhibition, usual class: inhibitors | 580,000 compounds, 1.1% hits; also: % is scaled to controls: 0 for no effect and ±100 for the full control effect
Target sequence (P18054 whole entry, looked up): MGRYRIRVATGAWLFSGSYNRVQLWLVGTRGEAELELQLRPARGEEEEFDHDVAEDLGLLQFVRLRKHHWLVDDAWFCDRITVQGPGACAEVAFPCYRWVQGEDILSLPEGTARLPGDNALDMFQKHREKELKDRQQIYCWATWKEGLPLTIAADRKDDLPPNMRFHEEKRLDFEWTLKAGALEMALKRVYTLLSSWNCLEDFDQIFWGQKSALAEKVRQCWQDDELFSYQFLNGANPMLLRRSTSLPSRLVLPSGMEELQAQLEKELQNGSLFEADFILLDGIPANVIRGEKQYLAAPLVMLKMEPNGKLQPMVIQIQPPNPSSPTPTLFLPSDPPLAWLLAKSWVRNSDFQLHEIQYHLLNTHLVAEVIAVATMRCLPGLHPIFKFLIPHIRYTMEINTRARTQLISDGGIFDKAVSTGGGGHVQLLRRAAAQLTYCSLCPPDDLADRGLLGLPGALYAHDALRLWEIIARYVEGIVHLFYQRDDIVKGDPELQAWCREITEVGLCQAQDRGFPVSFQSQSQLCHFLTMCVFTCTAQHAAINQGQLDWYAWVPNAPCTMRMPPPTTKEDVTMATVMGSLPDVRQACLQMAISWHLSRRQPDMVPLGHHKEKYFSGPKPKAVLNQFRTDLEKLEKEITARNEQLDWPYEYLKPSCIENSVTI
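Purified human 12hLO (150 nM final) in 25 mM Hepes, 0.01% Triton X-100, pH 7.0 was preincubated 15 min at room temperature with compound. Then 40 uM arachidonic acid was added, 30 min. Hydroperoxide was read by Fe-XO absorbance ratio 573/405 nm.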
EPAC2 agonist – EPAC2 (human) agonism; 360,000 compounds, 0.079% hits; EPAC2 activation, biochemical qHTS; response scale: 100% = 6.5 mM cAMP response; Potency, µM (series often up to 154 µM), for the others: at the top dose activation, actives largely listed as activators; also: nearly all actives have a fitted effect of over 50% in size
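Guanine nucleotide exchange by EPAC2 is measured as reduced fluorescence of BODIPY-GDP once it is released from 250 nM Rap1B. Plates are read kinetically for 30 min at room temperature; results are scaled to 6.5 mM cAMP.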
USP1-UAF1 inh – inhibitors of human USP1/UAF1 deubiquitinase; O94782; recombinant USP1/UAF1, Ub-Rhodamine cleavage fluorescence; Potency, µM (series often up to 57.1 µM), without a hit: top-dose activity change, negative = inhibition, hits mostly inhibitors; 390,000 compounds, 0.23% hits; AID 743255; also: % is scaled to controls: 0 for no effect and ±100 for the full control effect; nearly all actives have a fitted effect of over 60% in size
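In this screen, compounds sit with the deubiquitinase complex (1nM) for 15 min at room temperature before Ub-Rho is added at 150nM final. Fluorescence rise is then followed for 6 reads every 60 seconds.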
EPAC2 antag – EPAC2 (human) antagonism; EPAC2 GEF exchange of Rap1B-BODIPY-GDP, fluorescence; 360,000 compounds, 0.18% hits; AID 720708; Q8WZA2; Potency, µM (series often up to 114 µM), without a hit: top-dose activity, negative = inhibition, actives largely listed as inhibitors; also: % is scaled to controls: 0 for no effect and ±100 for the full control effect; nearly all actives have a fitted effect of over 45% in size
* marks the source's active call; other numbers are inactive results; ! = a repeat was not active; [ ] = dose if it differs, or a comment. Calls follow the shape of the dose curve; as a rule, active = well fitted curve in the direction sought with a large enough effect; inconclusive = small, poorly fitted or top-dose-only effect, or another doubt; inactive = no such curve, though single readings can be large; an effect the other way counts as inactive or inconclusive. Potency is read from the fitted curve at half-maximal effect.

Screening N[n+]1cccc2ccccc21 returned ALOX12 inh 18µM*.
For C[n+]1c(-c2ccccc2)cc2c(=Cc3ccc([N+](=O)[O-])cc3)c3ccccc3n21 the results were EPAC1 antagonist -1%, EPAC1 agonist 12%, ALOX12 inh 16µM*, EPAC2 agonist 10%, USP1-UAF1 inh 3.5µM* and EPAC2 antag 0%.
CCCC(C)N(C)CC(=O)NC1(C#N)CCCCCC1 (centres undefined) was read as ALOX12 inh -15%.
Cc1ccccc1NC1=C/C(=N\S(=O)(=O)c2cccs2)c2ccccc2C1=O was read as EPAC1 antagonist -6%, EPAC1 agonist 8%, ALOX12 inh -9%, EPAC2 agonist 9%, USP1-UAF1 inh 2.2µM* and EPAC2 antag -7%.
COc1cccc(-n2c(Cc3cc(=O)[nH]c(=O)[nH]3)nnc2SCC(=O)N2CCCCC2)c1 was read as EPAC1 antagonist -6%, EPAC1 agonist -5%, ALOX12 inh 8.9µM*, EPAC2 agonist 0%, USP1-UAF1 inh -21% and EPAC2 antag 13%.
For O=C(c1cnccn1)N(Cc1ccccc1)c1ccccc1 the results were ALOX12 inh -1%.
For Cc1ccccc1CN(C)C(C)C(=O)NCc1cccs1 (centres undefined) the results were ALOX12 inh 13%.
Screening O=C(NC1CCCCC1)N1CCNCC1 returned EPAC1 antagonist 11%, EPAC1 agonist 2%, ALOX12 inh 4%, EPAC2 agonist 7%, USP1-UAF1 inh -12% and EPAC2 antag 1%.
O=[S+]1([O-])NC2(CCCN(Cc3ccccc3C(F)(F)F)C2)CNc2ccccc21 (centres undefined) was read as ALOX12 inh 0%.
O=C(NCC(c1cccs1)N1CCOCC1)c1cc2ccccc2o1 (centres undefined) was read as EPAC1 antagonist 5%, EPAC1 agonist 2%, ALOX12 inh 4%, EPAC2 agonist 6%, USP1-UAF1 inh -9% and EPAC2 antag 5%.
Screening O=C1C(Cl)=C(Nc2ccccc2)C(=O)c2ccccc21 returned EPAC1 antagonist -5%, EPAC1 agonist 6%, ALOX12 inh -1%, EPAC2 agonist -1%, USP1-UAF1 inh -25% and EPAC2 antag 4%.
Screening COc1cccc2c1C(=O)c1c(O)c3c(c(O)c1C2=O)C[C@@](O)(C(=O)CO)C[C@@H]3O[C@H]1C[C@H](N)[C@@H](O)[C@H](C)O1 returned EPAC1 antagonist 23%, EPAC1 agonist -7%, ALOX12 inh -29%[57.4 µM], EPAC2 agonist -1%, USP1-UAF1 inh 28µM* and EPAC2 antag 10%.
For Cc1nc(NS(=O)(=O)c2ccccc2)sc1NC(=O)Nc1ccc(Cl)cc1 the results were EPAC1 antagonist -12%, EPAC1 agonist 6%, ALOX12 inh 40µM*, EPAC2 agonist 11%, USP1-UAF1 inh -13% and EPAC2 antag -5%.
For CN(CC(=O)Nc1ccc(Cl)c(C(F)(F)F)c1)C(=O)c1ccc2c(c1)OCCO2 the results were EPAC1 antagonist -13%, EPAC1 agonist 79µM*, ALOX12 inh -21%, EPAC2 agonist 1%, USP1-UAF1 inh -25% and EPAC2 antag -13%.
Screening COc1ccc(NC(=S)NC(=NS(=O)(=O)c2ccc(Cl)cc2)c2ccccc2)cc1 returned EPAC1 antagonist 0%, EPAC1 agonist -6%, ALOX12 inh 32µM*, EPAC2 agonist -5%, USP1-UAF1 inh -4% and EPAC2 antag -16%.
CC(C)c1ccc(NC(=O)c2ccc(N(C)C)cc2)cc1 was read as ALOX12 inh 45µM*.
For CCOC(=O)/C=C(\C)Sc1cc(O)c2ccccc2c1O the results were EPAC1 antagonist inconclusive, EPAC1 agonist -2%, ALOX12 inh inconclusive, EPAC2 agonist 7%, USP1-UAF1 inh 7.9µM* and EPAC2 antag 45µM*.
Screening CCOc1cc(/C=N/O)c(Br)cc1OCC(N)=O returned ALOX12 inh 74%.
CCOC(=O)NNC(=S)NCC1CCCO1 (centres undefined) was read as ALOX12 inh 6.3µM*.
Screening Cc1cnc(CNc2ncncc2-c2ccc(C(=O)N(C)C)cc2)cn1 returned ALOX12 inh -17%.
For CN(C)CCCN=c1cc(-c2ccccc2)oc2ccc(Cl)cc12 the results were EPAC1 antagonist 7%, EPAC1 agonist 8%, ALOX12 inh 35µM*, EPAC2 agonist 7%, USP1-UAF1 inh -12% and EPAC2 antag 2%.
For CC(=O)NNC(=S)NC(=O)c1ccccc1 the results were EPAC1 antagonist -9%, EPAC1 agonist -2%, ALOX12 inh inconclusive, EPAC2 agonist 0%, USP1-UAF1 inh -14% and EPAC2 antag -18%.
Screening Clc1cccc(Cc2c(-c3ccco3)nc3c4ccccc4ccn23)c1 returned EPAC1 antagonist -11%, EPAC1 agonist -4%, ALOX12 inh 10µM*, EPAC2 agonist 19% and EPAC2 antag -14%.
Screening COc1ccc(OCC(=O)N/N=C2\CCCCc3ccccc32)cc1 returned EPAC1 antagonist inconclusive, EPAC1 agonist 1%, ALOX12 inh 9%, EPAC2 agonist 6%, USP1-UAF1 inh -9% and EPAC2 antag -13%.
Screening CC(C)CN1C(=O)/C(=C/c2cccs2)NC1=S returned EPAC1 antagonist 3%, EPAC1 agonist 6%, ALOX12 inh inconclusive, EPAC2 agonist 5%, USP1-UAF1 inh -14% and EPAC2 antag 2%.
For O=C(N/N=C/c1coc2ccc(Cl)cc2c1=O)c1cc(O)cc(O)c1 the results were EPAC1 antagonist inconclusive, EPAC1 agonist -5%, ALOX12 inh 45µM*, EPAC2 agonist -2%, USP1-UAF1 inh -4% and EPAC2 antag 0%.
O=C(N[C@@H]1CN(Cc2ccc(F)cc2)C[C@H]1CO)c1ccccc1 was read as ALOX12 inh 13µM*.
O=C(C1CCCN(Cc2cccc3ccccc23)C1)N1CCc2ccccc2C1 (centres undefined) was read as ALOX12 inh 0.63µM*.
`COc1ccc(-c2cc(C(=O)N3CCCC3)c3ccccc3n2)c(OC)c1` gave ALOX12 inh 18µM*.
